From PubChem
GDH-TPI counter-1 = GDH-TPI coupled enzyme inhibition counter-screen | 360,000 compounds, 1.2% hits | AID 588335 | inhibition, % at 4.8 µM | GDH-TPI coupled enzyme counterscreen, NADH absorbance; in the data active = inhibition above about 30%;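 note: 0% = DMSO wells and 100% = wells lacking the enzyme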
Yp Topo-I inh = blocks Yersinia pestis topoisomerase I activity. AID 504884. activity, % at 10 µM. 360,000 compounds, 0.064% hits. Y. pestis Topo-I cleavage product accumulation, plate reader; in the data active = activity above about 50%, passing the limit was not always enough
FBA Mtb inh = Mtb fructose-bisphosphate aldolase inhibition | P9WQA3 | purified M. tuberculosis FBA, fluorescence read-out | inhibition, % at 1 µM | 360,000 compounds, 2.3% hits;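 note: 0% = vehicle and 100% = reference inhibitor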
TcdB GH inh = blocks C. difficile toxin B glycohydrolase activity; P18177; TcdB glycohydrolase enzymatic assay, plate reader; inhibition, % at 9.99 µM; 350,000 compounds, 0.24% hits; in the data active = inhibition above about 10%
PrPC surface inh = cell surface PrPC inhibition, primary TR-FRET screen | TR-FRET read-out | inhibition, % at 13.8 µM | 370,000 compounds, 0.43% hits | AID 720596; in the data active = inhibition above about 24%; note: 0% = median of the test wells and 100% = reference compound wells
Mtb FBA confirm = confirmation of M. tuberculosis fructose-bisphosphate aldolase inhibitors; shares compounds with FBA Mtb inh; purified M. tuberculosis FBA, fluorescence read-out; inhibition, % at 1 µM; 5,600 compounds, 78% hits; AID 651616;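 note: 0% = vehicle wells and 100% = reference inhibitor wells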
GDH-TPI counter-2 = GDH-TPI inhibition counter-screen for FBA inhibitors. shares compounds with FBA Mtb inh. GDH-TPI coupled enzyme counterscreen, fluorescence. inhibition, % at 1 µM. 5,600 compounds, 81% hits; in the data active = inhibition above about 10%
* marks the source's active call; other numbers are inactive results; . = no result given; + = active, no number. A selection: hits, their analogues and other compounds. The true share with any hit is near 3.2%. Cut-off read from the data, not from the text of the source, unless noted: active = inhibition above about 27%; inactive = the rest.

SMILES | GDH-TPI counter-1 | Yp Topo-I inh | FBA Mtb inh | TcdB GH inh | PrPC surface inh | Mtb FBA confirm | GDH-TPI counter-2
Cc1nc(-c2cn[nH]c2)c2cc(C)oc2n1 | -5 | 3 | 27* | . | 0 | 134* | 110*
N#Cc1cc(-c2ccccc2)cn(Cc2c(Cl)cccc2Cl)c1=O | 2 | 4 | 4 | . | 1 | . | .
CC1CCCN(S(=O)(=O)c2cccc(-c3cn4cccnc4n3)c2)C1 (configuration not stated) | 9 | 4 | 75* | . | 6 | 122* | 139*
CCOc1c2ccc(C(=O)NCC34CC5CC(CC(C5)C3)C4)cc2nn1CC | 8 | -5 | 39* | 0 | 8 | 1 | 6
c1ccc(-c2nnc(-c3ccco3)o2)cc1 | 4 | -1 | 42* | . | -4 | 64* | 49*
CO[C@H]1CN(C)C(=O)c2cc(NC(=O)Cc3ccccc3)ccc2OC[C@H](C)N(C(=O)c2ccccc2F)C[C@@H]1C | . | . | . | 0 | . | . | .
COc1ccc(NC(=O)Nc2ccc3c(c2)CC(=O)N([C@H](C)CO)C[C@H](C)[C@H](CN(C)Cc2ccccc2)O3)cc1 | . | . | . | 0 | . | . | .
CCOC(=O)c1[nH]c2ccc(C(=O)OC)cc2c1C(=O)OCC | 8 | -5 | 46* | 1 | -1 | 114* | 93*
Cc1cc(C)n2cc(CSc3nncn3C)nc2n1 | 6 | 3 | 49* | 1 | 6 | 2 | -4
CC(C)CC#Cc1ccc([C@@H]2[C@H]3CN(C(=O)CN4CCOCC4)CC(=O)N3[C@H]2CO)cc1 | . | . | . | 0 | . | . | .
CCC(=O)Nc1ccc2c(c1)C(=O)N(C)[C@H]1CC[C@@H](CC(=O)NCCc3ccncc3)O[C@@H]1CO2 | . | . | . | 1 | . | . | .
C[C@H](CO)N1C[C@H](C)[C@@H](CN(C)S(=O)(=O)c2ccc(C#N)cc2)OCc2ccccc2-c2c(n(C)c3ccccc23)C1=O | . | . | . | 1 | . | . | .
COc1ccc2c(c1)cc(C(=O)N[C@@H](CCSC)C(=O)N1CCC(C(=O)O)CC1)n2C | -7 | -4 | 64* | 1 | 0 | 0 | -1
CCOC(=O)COc1c(OC)cc(Cl)cc1C1Nc2ccccc2C(=O)N1c1ccccc1 (configuration not stated) | 6 | 31 | 39* | 1 | 2 | 144* | 118*
C[C@H]1CN([C@@H](C)CO)C(=O)c2cccc(NS(=O)(=O)c3ccc(F)cc3)c2O[C@@H]1CN(C)C(=O)Nc1ccccc1 | . | . | . | 1 | . | . | .
O=C(N/N=C/c1ccc[nH]1)c1cc(-c2cccs2)nc2ccccc12 | 14 | 2 | 8 | 1 | -10 | . | .
Cc1cc(=O)oc2cc3c(cc12)OCCO3 | 8 | 1 | 62* | . | -1 | 196* | 162*
COc1cc2sc(-c3ccc(S(C)(=O)=O)cc3)c(C(=O)NCc3ccc(C)o3)c2cc1OC | 20 | -2 | 37* | 0 | -15 | 100* | 83*
COc1cc(/C=N\NC(=O)c2ccc(-c3ccccc3)cc2)cc(Br)c1O | 26 | 1 | 2 | -1 | 4 | . | .
CCSc1nsc(NC(=O)Nc2ccccc2F)n1 | -4 | 0 | 1 | -1 | 12 | . | .
Cn1c(=O)cc(C(=O)N/N=C/c2ccc(Cl)cc2)[nH]c1=O | 16 | 6 | -1 | -1 | 7 | . | .
Cn1c(=O)c2nc(-c3ccccc3)oc2c2ccccc21 | 9 | -2 | 99* | . | 3 | 91* | 60*
CC(C)NC(=O)Nc1ccc2c(c1)CC(=O)N([C@H](C)CO)C[C@H](C)[C@@H](CN(C)CC1CCCCC1)O2 | . | . | . | 0 | . | . | .
Cc1ccccc1COC(=O)c1nn(-c2ccccc2)nc1N | 0 | 6 | 97* | 1 | -4 | 79* | 67*
O=C1OCc2cccc3cccc1c23 | 23 | -4 | 50* | . | -18 | 198* | 174*
SMILES | GDH-TPI counter-1 | Yp Topo-I inh | FBA Mtb inh | TcdB GH inh | PrPC surface inh | Mtb FBA confirm | GDH-TPI counter-2
Cc1[nH]c(C(=O)N/N=C/c2ccc(N(C)C)cc2)c(C)c1C(=O)N/N=C/c1ccc(N(C)C)cc1 | 45* | 19 | 28* | -8 | 3 | 60* | 44*
O=C(O)c1cc2cc(OCc3ccccc3)ccc2[nH]1 | 4 | -5 | 39* | . | 15 | 129* | 97*
COc1ccc(-c2cc(C(=O)NC3CC3)c3ccccc3n2)cc1 | 1 | 1 | 46* | 2 | 8 | 104* | 88*
O=C(C(O)c1ccc(Br)cc1)N1CCC(Nc2ccc3[nH]ncc3c2)CC1 (configuration not stated) | 5 | -12 | 42* | 1 | 6 | + | +
C[C@H]1CN([C@@H](C)CO)C(=O)c2cc(NC(=O)c3ccncc3)ccc2O[C@H]1CN(C)S(C)(=O)=O | . | . | . | 0 | . | . | .
CCC(C)Sc1cccc(-c2nc3ccc(C)cn3c2NCc2ccccc2)c1 (configuration not stated) | 15 | 43 | 39* | 0 | 15 | 1 | 1
CC(C)CC(c1nc2ccccc2[nH]1)n1c(-c2ccccc2Br)nc2ccccc21 (configuration not stated) | . | . | 0 | 1 | 4 | . | .
CC(OC(=O)c1ccc(Cl)c(S(=O)(=O)N2CCc3ccccc32)c1)C(=O)Nc1ncc(Cl)cc1Cl (configuration not stated) | 3 | -11 | 64* | . | 0 | 35* | 24*
CC(C)NC(=O)N(C)C[C@@H]1OCCCC[C@@H](C)Oc2ccc(NS(=O)(=O)c3cn(C)cn3)cc2C(=O)N([C@H](C)CO)C[C@@H]1C | . | . | . | 1 | . | . | .
COc1cccc(COc2ccc3c(C)c(Cc4ccccc4)c(=O)oc3c2)c1 | 24 | 5 | 3 | . | -7 | . | .
Cc1cc(NC(=O)CCC(=O)N(c2ccccc2C)C(C(=O)NC2CCCC2)c2ccccc2)no1 (configuration not stated) | 8 | -8 | 86* | 1 | -13 | + | 167*
CSc1ncc(C(=O)Nc2cccc(S(N)(=O)=O)c2)n1-c1ccccc1 | -3 | 3 | 39* | 0 | 0 | 168* | 132*
Cc1oc2cc(O)ccc2c(=O)c1-c1ccccc1 | 24 | -4 | 71* | 2 | -3 | 199* | 161*
O=C(Nc1cccc(Cl)c1)N[C@@H]1CC[C@H](CCNC(=O)C2CCC2)O[C@@H]1CO | . | . | . | -6 | . | . | .
C[C@@H]1CN([C@H](C)CO)C(=O)c2cc(-c3ccncc3)cnc2O[C@H]1CN(C)C(=O)c1ccncc1 | . | . | . | -1 | . | . | .
COc1ccc(-c2ccc3c(c2)[C@H]2[C@H](CCN2S(=O)(=O)c2ccccc2F)[C@H](CO)N3C)cc1 | . | . | . | 0 | . | . | .
CCOC(=O)N1CCC2(CC1)NC(=O)c1ccccc1N2 | 9 | -3 | 85* | 0 | -6 | 37* | 25*
COc1ccc(NC(=O)Nc2ccc3c(c2)C(=O)N([C@@H](C)CO)C[C@@H](C)[C@@H](CN(C)C(=O)NC(C)C)OCCCC[C@H](C)O3)cc1 | . | . | . | -2 | . | . | .
C[C@H](CO)N1C[C@H](C)[C@H](CN(C)Cc2ccc(-c3ccccc3)cc2)Oc2c(NC(=O)Nc3ccc(F)cc3)cccc2C1=O | . | . | . | 0 | . | . | .
CC[C@@]1(O)C(=O)OCc2c1cc1n(c2=O)Cc2cc3c(NC(=O)CN)cccc3nc2-1 | 25 | 1 | 66* | 3 | -3 | 48* | 36*
COc1ccc2c(CC(=O)N[C@@H](Cc3c[nH]c4ccccc34)C(=O)O)cc(=O)oc2c1 | 27 | -4 | 22 | 0 | 7 | . | .
